Consider eight compounds from PubChem BioAssay (NCI).

SMILES strings stand for the structures. The panel holds about 83,000 compounds, 20% with a hit somewhere; the sample as a whole holds those more often.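 Results are percent growth after 48 hours of single-concentration exposure. 100 means growth as in untreated cells, lower positive values show inhibition; negative values down to -100 show cell death.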 A number with no mark means an inactive call. The source made the active and inactive calls. How the source made its calls: active means growth percent below 10; inactive means the rest.

Among the test systems are SK-MEL-2 melanoma; EKVX NSCLC; SN12C renal; TK-10 renal; ACHN renal; CAKI-1 renal; A498 renal; CCRF-CEM leukemia; MOLT-4 leukemia; SR leukemia; RPMI-8226 leukemia; OVCAR-8 ovarian; OVCAR-5 ovarian; OVCAR-4 ovarian; SK-OV-3 ovarian; IGROV1 ovarian; OVCAR-3 ovarian; HS 578T breast; NCI/ADR-RES ovarian; UO-31 renal.
What all share (experiment): NCI-60 one-dose screen, 48 h (100 = growth as untreated, 0 = no growth, -100 = all killed)
Holding throughout (details): 10 µM unless noted

On to `COc1cc(C2C(C(=O)OCc3ccccc3)=C(C)Nc3nc4ccccc4n32)cc(OC)c1OC` (stereo not drawn), for which the growth in the experiment on SK-MEL-2 melanoma is 47.5%; in the experiment with EKVX NSCLC, 36.8%; in the experiment on SN12C renal, 37.1%; in the experiment on TK-10 renal, 34.6%; in the experiment with ACHN renal, -4.94% (active); in the experiment on CAKI-1 renal, 6.89% (active). For the same compound, the growth in the experiment on A498 renal was -22.7% (active); in the experiment with CCRF-CEM leukemia it was 41.7%; in the experiment with MOLT-4 leukemia, 33.2%; with SR leukemia, 11.3%; in the experiment on RPMI-8226 leukemia, 48.8%; in the experiment with OVCAR-8 ovarian, 13.5%. In addition, the growth in the experiment on OVCAR-5 ovarian was 45.5%; in the experiment with OVCAR-4 ovarian it was 1.46% (active); in the experiment with SK-OV-3 ovarian it was 25.6%; in the experiment with IGROV1 ovarian, 44.1%; with OVCAR-3 ovarian it was 12.1%; in the experiment on HS 578T breast it was 14%. Moreover, in the experiment on NCI/ADR-RES ovarian, the growth was 6.58% (active).

In the case of `CC(=O)C[n+]1cccc2c3ccccc3ccc21`, the growth in the experiment with SK-MEL-2 melanoma was 106%; with EKVX NSCLC, 56.6%; with SN12C renal, 80.1%; in the experiment on TK-10 renal, 101%; in the experiment with ACHN renal it was 92.1%; in the experiment with CAKI-1 renal, 94.1%. In addition, the growth is 110% in the experiment on A498 renal; 65.5% in the experiment on CCRF-CEM leukemia; 53.9% with MOLT-4 leukemia; 66.3% with SR leukemia; 64% with RPMI-8226 leukemia; 81.5% with OVCAR-8 ovarian. In addition, the growth was 103% in the experiment on OVCAR-5 ovarian; 63.8% with OVCAR-4 ovarian; 96.1% with SK-OV-3 ovarian; 95.2% in the experiment on IGROV1 ovarian; 70% in the experiment with OVCAR-3 ovarian; 102% in the experiment with HS 578T breast. In addition, in the experiment with NCI/ADR-RES ovarian, the growth is 107%.

`O=C(CSc1nc2ccccc2c(=O)[nH]1)Nc1ccccc1C(=O)O`: the growth in the experiment with SK-MEL-2 melanoma is 116%; with EKVX NSCLC, 92.3%; in the experiment with SN12C renal it was 98.9%; in the experiment with TK-10 renal it was 116%; in the experiment with ACHN renal it was 89.3%; in the experiment with CAKI-1 renal, 89.9%. Also, the growth is 216% in the experiment with A498 renal; 90.5% in the experiment with CCRF-CEM leukemia; 97% in the experiment with MOLT-4 leukemia; 95.2% in the experiment on SR leukemia; 102% in the experiment on RPMI-8226 leukemia; 109% with OVCAR-8 ovarian. Moreover, the growth is 105% in the experiment with OVCAR-5 ovarian; 109% in the experiment on OVCAR-4 ovarian; 90.7% with SK-OV-3 ovarian; 109% in the experiment on IGROV1 ovarian; 106% in the experiment on OVCAR-3 ovarian; 79.3% with HS 578T breast. In addition, the growth in the experiment on NCI/ADR-RES ovarian is 103%.

As to `CC1CCc2c(sc3nc(SCC(=O)c4cccc(Br)c4)n(-c4ccccc4)c(=O)c23)C1` (stereo not drawn), the growth with SK-MEL-2 melanoma was 99.2%; with EKVX NSCLC, 66.2%; in the experiment with SN12C renal, 32.8%; in the experiment on TK-10 renal it was -21.6% (active); in the experiment on ACHN renal, -60.6% (active); in the experiment on CAKI-1 renal, 6.39% (active). Further, the growth with A498 renal was 114%; in the experiment with CCRF-CEM leukemia, 35.3%; in the experiment with MOLT-4 leukemia it was 28.6%; in the experiment with SR leukemia, 22.3%; in the experiment on RPMI-8226 leukemia it was 58.8%; with OVCAR-5 ovarian it was 47.8%. Moreover, the growth in the experiment on OVCAR-4 ovarian was 30.6%; with SK-OV-3 ovarian, 58%; in the experiment with IGROV1 ovarian, 33.7%; in the experiment with HS 578T breast it was 57.7%; in the experiment on NCI/ADR-RES ovarian, 35.2%.

Regarding `CS(=O)(=O)Nc1cncc(-c2ccc3ncnc(NCc4ccccc4)c3c2)c1`, the growth is -8.92% (active) with SK-MEL-2 melanoma; 55.2% in the experiment on EKVX NSCLC; 34.8% with SN12C renal; 63% with TK-10 renal; 77.5% in the experiment on ACHN renal; 60.7% in the experiment on CAKI-1 renal. Further, the growth was 63.8% in the experiment on A498 renal; 17% in the experiment with CCRF-CEM leukemia; -26% (active) in the experiment on MOLT-4 leukemia; 6.25% (active) with SR leukemia; 52% in the experiment on RPMI-8226 leukemia; 49.2% with OVCAR-8 ovarian. Moreover, the growth in the experiment on OVCAR-5 ovarian was 42.6%; in the experiment on OVCAR-4 ovarian, 44.8%; with SK-OV-3 ovarian, 67.6%; in the experiment with IGROV1 ovarian, 4.57% (active); with OVCAR-3 ovarian, 33.6%; in the experiment on HS 578T breast, -5.05% (active). For the same compound, the growth in the experiment on NCI/ADR-RES ovarian was 89%.

For the compound `CC(C)(C)OC(=O)N1C/C(=C\c2ccc(F)cc2)C(=O)/C(=C/c2ccc(F)cc2)C1`, the growth is -36.4% (active) in the experiment on SK-MEL-2 melanoma; -52.6% (active) in the experiment with EKVX NSCLC; -93.7% (active) in the experiment on SN12C renal; 10% in the experiment on TK-10 renal; -100% (active) with ACHN renal; -37.4% (active) in the experiment on CAKI-1 renal. Besides, the growth with A498 renal is 97%; in the experiment on CCRF-CEM leukemia, -6.19% (active); with MOLT-4 leukemia, -7.57% (active); in the experiment with SR leukemia it was -11.1% (active); in the experiment on RPMI-8226 leukemia it was -15.4% (active); in the experiment with OVCAR-8 ovarian, -68.3% (active). The growth in the experiment with OVCAR-5 ovarian is -81.9% (active); with SK-OV-3 ovarian it was 0.0941% (active); in the experiment with IGROV1 ovarian it was -56.8% (active); in the experiment with OVCAR-3 ovarian, -90% (active); with HS 578T breast, -6.73% (active); in the experiment with NCI/ADR-RES ovarian it was -56.8% (active).

For `COc1cc(CNC(=O)C[C@H](C)CCC=C(C)C)ccc1OCc1cn(-c2ccc(Cl)cc2Cl)nn1`, the growth is 71.7% with SK-MEL-2 melanoma; 81.1% with EKVX NSCLC; 60.5% with UO-31 renal; 68.7% with TK-10 renal; 61.1% in the experiment with ACHN renal; 31.8% in the experiment on CAKI-1 renal. Moreover, the growth was 59% with A498 renal; 116% in the experiment on CCRF-CEM leukemia; 84% in the experiment with MOLT-4 leukemia; 79.8% in the experiment with SR leukemia; 90.7% in the experiment on RPMI-8226 leukemia; 29.3% in the experiment with OVCAR-8 ovarian. The growth in the experiment on OVCAR-5 ovarian is 91.7%; with SK-OV-3 ovarian it was 26.1%; in the experiment with IGROV1 ovarian, 72.3%; in the experiment on OVCAR-3 ovarian, 101%; in the experiment on HS 578T breast it was 48.4%; in the experiment on NCI/ADR-RES ovarian, 32.9%.

Take `CCCCCCCCc1ccc(C(=O)Nc2ccc(C)cc2C(=O)O)cc1`: the growth in the experiment on SK-MEL-2 melanoma is 94.8%; in the experiment on EKVX NSCLC, 77.5%; with UO-31 renal, 76.3%; in the experiment on TK-10 renal, 103%; in the experiment with ACHN renal, 69.4%; with CAKI-1 renal it was 85.4%. Moreover, the growth is 109% with A498 renal; 53.9% in the experiment on CCRF-CEM leukemia; 75.3% in the experiment with MOLT-4 leukemia; 90% in the experiment with SR leukemia; 63.5% with RPMI-8226 leukemia; 94.1% in the experiment on OVCAR-8 ovarian. Moreover, the growth in the experiment on OVCAR-5 ovarian was 109%; in the experiment with OVCAR-4 ovarian, 99.8%; in the experiment on SK-OV-3 ovarian, 100%; with IGROV1 ovarian it was 83.9%; in the experiment with OVCAR-3 ovarian, 94%; in the experiment on HS 578T breast it was 105%. Further, in the experiment on NCI/ADR-RES ovarian, the growth was 94.1%.
